Laboratory results from the supplement of paper PMC10849652.
The full data set covers some 8,800 targets. This sample favours those with a hit. About 0.5% of all pairs of compound and target were hits. Unmarked numbers belong to inactive results.

Tests used:
Experiment in all cases: log2 fold change, soluble protein after heating vs DMSO (PISA); higher = thermal stabilisation; K562 lysate, 10 uM; active = over 0.2 and 3.5 SD of the protein, either way, in both replicates (recomputed)
vemurafenib = compound: CCCS(=O)(=O)Nc1ccc(F)c(C(=O)c2c[nH]c3ncc(-c4ccc(Cl)cc4)cc23)c1F [vemurafenib]
Method in brief: (§1)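 Following dounce homogenisation of K562 pellets in PBS pH 7.4 with 1 mM MgCl2, crude extract at 1 mg/mL protein was incubated for 30 min with 10 μM compound. Aliquots were then heated for 3 min over 48°C-58°C and pooled, NP-40 was added to 0.5% at 4°C, and soluble protein was recovered as the supernatant at 21,000xg for 90 min. Channel-sum-equalised TMTpro 16plex LC-MS/MS quantified this protein. Each value, from duplicates, is a log-two fold change in thermal stability relative to solvent controls.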

[1] = compound: CCCS(=O)(=O)Nc1ccc(F)c(C(=O)c2c[nH]c3ncc(Cl)cc23)c1F
Method in brief: as §1

barasertib = compound: CCN(CCCOc1ccc2c(Nc3cc(CC(=O)Nc4cccc(F)c4)[nH]n3)ncnc2c1)CCOP(=O)(O)O [barasertib]
Method in brief: as §1

[2] = compound: CC[C@@H]1C(=O)N(C)c2cnc(Nc3ccc(C(=O)NC4CCN(C)CC4)cc3OC)nc2N1C1CCCC1
Method in brief: as §1

volasertib = compound: CC[C@@H]1C(=O)N(C)c2cnc(Nc3ccc(C(=O)N[C@H]4CC[C@H](N5CCN(CC6CC6)CC5)CC4)cc3OC)nc2N1C(C)C [volasertib]
Method in brief: as §1

[3] = compound: CCn1c(C(=O)N(C2CC2)C2CC2)cc2c3c(ncn3C)c(Nc3cc(C)n(C)n3)nc21
Method in brief: as §1

[4] = compound: CCn1cc(-c2ccnc3[nH]c(-c4cccc(CN(C)C)c4)cc23)c(-c2ccc(NC(=O)N(C)C)cc2)n1
Method in brief: as §1

[5] = compound: CN1CCC(CNc2ccc3ncc(-c4cccc(OC(F)(F)F)c4)n3n2)CC1
Method in brief: as §1

saracatinib = compound: CN1CCN(CCOc2cc(OC3CCOCC3)c3c(Nc4c(Cl)ccc5c4OCO5)ncnc3c2)CC1 [saracatinib]
Method in brief: as §1

sotrastaurin = compound: CN1CCN(c2nc(C3=C(c4c[nH]c5ccccc45)C(=O)NC3=O)c3ccccc3n2)CC1 [sotrastaurin]
Method in brief: as §1

Chain of UniProt Q5SVZ6 (Q5SVZ6 whole entry, looked up): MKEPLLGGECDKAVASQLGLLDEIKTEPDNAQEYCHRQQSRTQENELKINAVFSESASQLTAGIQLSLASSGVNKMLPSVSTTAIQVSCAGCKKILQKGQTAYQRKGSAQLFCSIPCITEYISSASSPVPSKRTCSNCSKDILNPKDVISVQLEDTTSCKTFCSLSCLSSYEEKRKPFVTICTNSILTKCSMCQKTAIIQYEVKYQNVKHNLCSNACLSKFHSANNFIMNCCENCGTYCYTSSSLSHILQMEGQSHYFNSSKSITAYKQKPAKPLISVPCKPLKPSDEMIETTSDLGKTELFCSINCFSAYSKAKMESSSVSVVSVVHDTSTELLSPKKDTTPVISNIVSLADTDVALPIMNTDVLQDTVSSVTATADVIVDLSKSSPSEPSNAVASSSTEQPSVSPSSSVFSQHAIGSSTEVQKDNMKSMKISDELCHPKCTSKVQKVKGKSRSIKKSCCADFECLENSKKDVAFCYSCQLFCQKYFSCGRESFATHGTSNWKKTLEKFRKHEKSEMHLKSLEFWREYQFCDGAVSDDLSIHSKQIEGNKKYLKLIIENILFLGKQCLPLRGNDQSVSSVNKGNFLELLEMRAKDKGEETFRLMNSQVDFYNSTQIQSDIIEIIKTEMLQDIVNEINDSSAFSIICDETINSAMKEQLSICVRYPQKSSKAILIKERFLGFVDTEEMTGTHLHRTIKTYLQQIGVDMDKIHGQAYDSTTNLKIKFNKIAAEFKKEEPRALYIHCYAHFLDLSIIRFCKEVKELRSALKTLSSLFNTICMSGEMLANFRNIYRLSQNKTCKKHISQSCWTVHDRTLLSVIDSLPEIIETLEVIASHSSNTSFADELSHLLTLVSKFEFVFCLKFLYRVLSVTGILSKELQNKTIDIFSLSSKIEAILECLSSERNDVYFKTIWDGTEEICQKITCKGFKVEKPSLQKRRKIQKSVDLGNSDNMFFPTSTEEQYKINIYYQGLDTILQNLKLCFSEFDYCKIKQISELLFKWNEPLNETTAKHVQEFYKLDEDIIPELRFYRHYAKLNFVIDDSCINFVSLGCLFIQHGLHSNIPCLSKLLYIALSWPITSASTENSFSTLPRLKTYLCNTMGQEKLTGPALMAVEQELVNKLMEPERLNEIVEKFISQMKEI
Chain of UniProt Q96NC0 (Q96NC0 whole entry, looked up): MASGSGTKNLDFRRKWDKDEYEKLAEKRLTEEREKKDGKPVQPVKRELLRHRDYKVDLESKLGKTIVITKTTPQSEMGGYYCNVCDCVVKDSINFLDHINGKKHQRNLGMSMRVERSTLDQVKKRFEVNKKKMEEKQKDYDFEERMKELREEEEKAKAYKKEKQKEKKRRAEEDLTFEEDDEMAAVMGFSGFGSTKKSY
Chain of UniProt O00258 (O00258 whole entry, looked up): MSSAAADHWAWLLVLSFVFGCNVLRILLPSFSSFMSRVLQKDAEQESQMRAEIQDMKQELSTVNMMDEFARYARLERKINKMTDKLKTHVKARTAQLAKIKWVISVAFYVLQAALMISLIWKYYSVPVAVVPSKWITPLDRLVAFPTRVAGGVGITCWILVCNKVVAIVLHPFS
Chain of UniProt Q9BRT2 (Q9BRT2 whole entry, looked up): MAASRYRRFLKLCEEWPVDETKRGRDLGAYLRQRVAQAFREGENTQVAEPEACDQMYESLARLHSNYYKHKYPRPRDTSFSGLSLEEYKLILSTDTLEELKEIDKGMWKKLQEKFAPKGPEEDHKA
Chain of UniProt O95619 (O95619 whole entry, looked up): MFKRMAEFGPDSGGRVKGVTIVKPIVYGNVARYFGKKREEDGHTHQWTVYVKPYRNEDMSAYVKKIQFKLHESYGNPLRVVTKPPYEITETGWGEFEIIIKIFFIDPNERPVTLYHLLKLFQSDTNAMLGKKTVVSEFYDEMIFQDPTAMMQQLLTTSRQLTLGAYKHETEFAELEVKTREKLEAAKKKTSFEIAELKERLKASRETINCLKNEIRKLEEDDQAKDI
Chain of UniProt Q8IX07 (Q8IX07 whole entry, looked up): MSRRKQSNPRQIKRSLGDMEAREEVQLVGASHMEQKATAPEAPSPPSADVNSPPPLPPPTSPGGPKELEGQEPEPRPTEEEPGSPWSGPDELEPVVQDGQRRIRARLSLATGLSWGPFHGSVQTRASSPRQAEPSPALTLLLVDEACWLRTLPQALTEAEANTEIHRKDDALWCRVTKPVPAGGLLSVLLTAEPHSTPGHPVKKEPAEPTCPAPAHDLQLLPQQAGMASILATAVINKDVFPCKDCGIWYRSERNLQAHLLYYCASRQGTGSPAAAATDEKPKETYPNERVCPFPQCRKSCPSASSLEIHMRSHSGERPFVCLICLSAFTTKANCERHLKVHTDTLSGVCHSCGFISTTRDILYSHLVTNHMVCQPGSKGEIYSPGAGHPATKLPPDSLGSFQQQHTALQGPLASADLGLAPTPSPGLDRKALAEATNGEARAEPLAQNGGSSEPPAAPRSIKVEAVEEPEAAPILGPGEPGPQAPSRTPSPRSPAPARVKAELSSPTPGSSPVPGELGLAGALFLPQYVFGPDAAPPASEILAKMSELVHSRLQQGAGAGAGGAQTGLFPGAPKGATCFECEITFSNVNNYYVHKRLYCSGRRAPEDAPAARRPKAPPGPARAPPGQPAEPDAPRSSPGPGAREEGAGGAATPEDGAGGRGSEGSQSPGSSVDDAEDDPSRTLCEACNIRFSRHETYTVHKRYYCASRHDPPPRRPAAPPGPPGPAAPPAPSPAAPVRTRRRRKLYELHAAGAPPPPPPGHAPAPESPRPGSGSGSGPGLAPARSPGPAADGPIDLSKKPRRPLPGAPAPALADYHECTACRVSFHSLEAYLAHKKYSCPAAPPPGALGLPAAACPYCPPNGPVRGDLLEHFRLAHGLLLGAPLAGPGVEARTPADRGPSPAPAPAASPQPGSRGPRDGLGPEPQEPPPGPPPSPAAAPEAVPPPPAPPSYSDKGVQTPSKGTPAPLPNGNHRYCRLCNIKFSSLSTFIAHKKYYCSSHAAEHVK
Chain of UniProt Q9H3U1 (Q9H3U1 whole entry, looked up): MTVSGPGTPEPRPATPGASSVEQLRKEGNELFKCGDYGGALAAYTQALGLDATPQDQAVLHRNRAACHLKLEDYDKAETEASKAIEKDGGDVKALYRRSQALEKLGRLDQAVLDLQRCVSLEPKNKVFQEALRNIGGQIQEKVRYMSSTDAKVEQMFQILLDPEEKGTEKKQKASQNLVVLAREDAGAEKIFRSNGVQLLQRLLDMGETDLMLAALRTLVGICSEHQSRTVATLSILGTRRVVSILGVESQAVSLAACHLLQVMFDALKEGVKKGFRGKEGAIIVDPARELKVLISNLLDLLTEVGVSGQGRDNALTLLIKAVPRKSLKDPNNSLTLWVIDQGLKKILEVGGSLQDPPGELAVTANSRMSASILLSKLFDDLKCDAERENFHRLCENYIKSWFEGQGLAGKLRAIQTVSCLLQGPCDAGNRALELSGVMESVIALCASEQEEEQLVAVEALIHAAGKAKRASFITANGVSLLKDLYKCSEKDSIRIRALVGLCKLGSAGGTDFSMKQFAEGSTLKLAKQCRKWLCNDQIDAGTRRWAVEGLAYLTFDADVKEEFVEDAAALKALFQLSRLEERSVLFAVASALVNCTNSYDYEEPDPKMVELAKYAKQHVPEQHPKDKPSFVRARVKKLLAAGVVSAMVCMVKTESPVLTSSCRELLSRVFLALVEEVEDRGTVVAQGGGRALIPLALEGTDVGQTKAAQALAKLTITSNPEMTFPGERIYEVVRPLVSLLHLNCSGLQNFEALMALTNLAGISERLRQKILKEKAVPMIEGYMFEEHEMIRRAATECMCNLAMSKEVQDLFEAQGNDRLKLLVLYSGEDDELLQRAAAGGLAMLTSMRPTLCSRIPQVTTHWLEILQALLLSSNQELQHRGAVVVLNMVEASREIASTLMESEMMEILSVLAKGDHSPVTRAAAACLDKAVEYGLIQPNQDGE
Chain of UniProt Q96AX1 (Q96AX1 whole entry, looked up): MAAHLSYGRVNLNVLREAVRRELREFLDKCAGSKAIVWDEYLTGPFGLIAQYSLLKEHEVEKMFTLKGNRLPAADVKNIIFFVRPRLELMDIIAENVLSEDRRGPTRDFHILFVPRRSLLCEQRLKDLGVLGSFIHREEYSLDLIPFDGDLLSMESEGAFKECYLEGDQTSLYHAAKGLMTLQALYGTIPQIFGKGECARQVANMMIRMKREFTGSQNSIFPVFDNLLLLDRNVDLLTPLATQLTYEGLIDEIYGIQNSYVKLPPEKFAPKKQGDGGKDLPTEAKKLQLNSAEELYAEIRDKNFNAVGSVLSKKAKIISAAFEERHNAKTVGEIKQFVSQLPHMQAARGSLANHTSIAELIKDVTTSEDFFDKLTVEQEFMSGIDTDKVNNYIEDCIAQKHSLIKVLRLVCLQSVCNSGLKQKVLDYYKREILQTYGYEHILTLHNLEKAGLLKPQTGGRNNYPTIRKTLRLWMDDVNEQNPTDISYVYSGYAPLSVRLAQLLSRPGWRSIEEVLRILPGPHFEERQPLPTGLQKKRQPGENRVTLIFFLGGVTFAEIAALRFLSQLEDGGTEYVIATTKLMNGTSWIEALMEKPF
Chain of UniProt P07947 (P07947 whole entry, looked up): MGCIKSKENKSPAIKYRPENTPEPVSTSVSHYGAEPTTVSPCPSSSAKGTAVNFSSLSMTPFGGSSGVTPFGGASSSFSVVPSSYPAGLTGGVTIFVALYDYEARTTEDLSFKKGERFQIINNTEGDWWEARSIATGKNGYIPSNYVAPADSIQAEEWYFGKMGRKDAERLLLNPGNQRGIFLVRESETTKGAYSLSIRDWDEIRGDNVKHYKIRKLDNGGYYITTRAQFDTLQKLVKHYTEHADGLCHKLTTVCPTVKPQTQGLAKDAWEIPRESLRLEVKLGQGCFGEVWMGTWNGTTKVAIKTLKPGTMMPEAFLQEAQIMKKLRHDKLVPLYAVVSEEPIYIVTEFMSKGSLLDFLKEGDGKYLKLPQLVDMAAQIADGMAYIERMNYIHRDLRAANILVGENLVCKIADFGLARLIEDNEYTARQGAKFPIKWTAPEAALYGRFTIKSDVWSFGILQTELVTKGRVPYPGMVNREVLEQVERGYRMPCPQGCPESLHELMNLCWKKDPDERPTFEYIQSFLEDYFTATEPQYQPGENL

Target | log2 fold change (vemurafenib) | log2 fold change [1] | log2 fold change (barasertib) | log2 fold change [2] | log2 fold change (volasertib) | log2 fold change [3] | log2 fold change [4] | log2 fold change [5] | log2 fold change (saracatinib) | log2 fold change (sotrastaurin)
VAMP2 (UniProt P63027) | 0.002 | -0.027 | 0.012 | -0.286 (active) | 0.009 | 0.02 | 0.057 | 0.091 | 0.033 | -0.028
UNC45A (UniProt Q9H3U1) | 0.013 | 0.012 | 0.018 | -0.022 | -0.039 | 0.025 | 0.02 | -0.081 | 0.017 | -0.001
VAC14 (UniProt Q08AM6) | -0.002 | 0.008 | 0.021 | -0.021 | -0.02 | 0.013 | -0.032 | 0.007 | 0.007 | 0
XPNPEP1 isoform 3 (UniProt Q9NQW7) | 0.001 | 0.015 | 0.008 | -0.044 | -0.054 | 0.014 | -0.022 | 0.019 | -0.001 | -0.016
YRDC (UniProt Q86U90) | 0.03 | 0.093 | 0.019 | 0.04 | -0.005 | -0.045 | -0.019 | 0.089 | -0.043 | -0.002
VPS37B (UniProt Q9H9H4) | -0.001 | 0.003 | -0.012 | 0.047 | -0.011 | 0.005 | -0.018 | 0.04 | 0.048 | 0.01
ZMYND8 isoform 19 (UniProt Q9ULU4) | 0.061 | 0.071 | 0.012 | 0.016 | -0.025 | -0.015 | -0.127 | 0.037 | -0.01 | 0.019
USP8 (UniProt P40818) | 0 | 0.015 | 0.001 | -0.008 | -0.05 | 0.033 | -0.002 | -0.063 | -0.006 | -0.021
XPO1 (UniProt O14980) | 0.015 | 0.005 | 0.023 | -0.055 | -0.026 | 0.013 | -0.05 | 0.019 | 0.033 | 0.022
ZC2HC1A (UniProt Q96GY0) | 0.13 | -0.032 | 0.078 | 0.086 | 0.031 | 0.035 | -0.057 | 0.117 | -0.011 | 0.016
YTHDF3 (UniProt Q7Z739) | -0.019 | 0.002 | 0.119 | 0.058 | -0.071 | 0.168 | -0.041 | 0.01 | 0.076 | -0.083
VPS54 (UniProt Q9P1Q0) | 0.046 | -0.015 | -0.042 | -0.037 | 0.068 | -0.259 | -0.278 | 0.141 | 0.05 | -0.087
UQCC2 (UniProt Q9BRT2) | -0.074 | 0.005 | -0.039 | -0.013 | 0.039 | -0.039 | 0.287 (active) | -0.086 | -0.04 | -0.083
VCPIP1 (UniProt Q96JH7) | 0.008 | -0.04 | 0.051 | -0.006 | -0.047 | 0.011 | -0.12 | 0.049 | -0.03 | 0.035
VPS33A (UniProt Q96AX1) | -0.012 | 0.022 | 0.037 | 0.018 | -0.042 | 0.018 | -0.041 | -0.033 | -0.001 | 0.03
ZMYM1 (UniProt Q5SVZ6) | 0.011 | -0.017 | 0.05 | -0.033 | -0.124 | 0.017 | -0.272 (active) | 0.127 | 0.013 | 0.05
WRN (UniProt Q14191) | -0.032 | -0.065 | 0.026 | -0.032 | 0.007 | 0.053 | -0.052 | 0.022 | 0.008 | 0.031
ZC3H13 (UniProt Q5T200) | -0.027 | -0.037 | -0.045 | 0.036 | -0.013 | -0.031 | 0.033 | 0 | -0.046 | 0.222
ZMAT2 (UniProt Q96NC0) | -0.015 | 0 | -0.041 | 0.062 | 0.039 | -0.026 | -0.034 | 0.087 | 0.017 | -0.036
YES1 (UniProt P07947) | 0.068 | 0.088 | 0.334 | -0.086 | -0.205 | -0.106 | -0.146 | -0.007 | 0.331 | -0.084
VPS13C (UniProt Q709C8) | 0.018 | 0.028 | 0.12 | 0.112 | -0.017 | -0.01 | 0 | 0.02 | 0.028 | 0.026
YEATS4 (UniProt O95619) | -0.032 | 0.003 | 0.05 | 0.045 | -0.028 | 0.014 | 0.746 (active) | 0 | 0.031 | 0.022
WRB (UniProt O00258) | 0.086 | 0.077 | 0.098 | -0.011 | 0.015 | -0.148 | -0.176 | 0.068 | -0.147 | 0.013
ZNF318 (UniProt Q5VUA4) | 0.089 | 0.025 | 0.077 | 0.025 | 0.011 | -0.007 | 0.086 | -0.033 | 0.079 | 0.047
UTP18 (UniProt Q9Y5J1) | -0.011 | 0.067 | -0.036 | 0.057 | -0.069 | 0.024 | -0.004 | -0.042 | 0.031 | 0.012
WDR6 (UniProt Q9NNW5) | 0.008 | -0.007 | 0.013 | -0.006 | -0.029 | -0.009 | -0.053 | 0.033 | 0.01 | 0.116
WDHD1 (UniProt O75717) | -0.03 | 0.022 | -0.02 | -0.011 | -0.026 | -0.001 | 0.078 | -0.066 | 0.024 | 0.003
VPS28 (UniProt Q9UK41) | -0.012 | 0.016 | 0.178 | -0.035 | -0.012 | 0.067 | -0.208 | 0.018 | 0.01 | -0.007
ZFPM1 (UniProt Q8IX07) | 0.088 | 0.007 | 0.031 | -0.017 | 0.02 | -0.042 | -0.001 | -0.021 | 0.014 | -0.009
VPS11 (UniProt Q9H270) | -0.002 | 0.034 | 0.013 | -0.033 | -0.038 | 0.015 | -0.051 | -0.007 | 0.039 | 0.019
